The values below come from PubChem BioAssay (Tox21).

Molecules are shown by their SMILES. Where “and” joins values, the source holds several entries; their conditions need not be identical. Equal entries are not always repeated. Unmarked numbers belong to inactive results. Records with an inconclusive call do not appear. Calls of active or inactive are those of the source. Unless noted, the call rests on the fitted dose curve; in most records, active means well fitted curve in the direction sought with a large enough effect in the repeat runs; inconclusive means weak or mixed curves; inactive means no such curve, though single readings can be large; an effect the other way counts as inactive or inconclusive.

Assay [1] in a line: qHTS assay to identify small molecule agonists of the constitutive androstane receptor (CAR) signaling pathway - cell viability counter screen (AID 1224836). Further: nearly all actives have a fitted effect of over 45% in size. Further: potency means the concentration at half of the fitted maximal effect. In a few lines: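 Using CellTiter-Fluor, viability of HepG2 cells harbouring hCAR and CYP2B6-2.2kb was measured following 23 h incubation with a 15-concentration compound series plus PK11195 (0.75 uM final).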
The nature of assay [2]: qHTS assay to identify small molecule antagonists of the constitutive androstane receptor (CAR) signaling pathway - cell viability counter screen (AID 1224837). Further: nearly all actives have a fitted effect of over 45% in size. Further: potency means the concentration at half of the fitted maximal effect. In a few lines: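 Multiplexed cytotoxicity read-out for the CAR antagonist screen: double-stable HepG2-CYP2B6-hCAR cells co-treated with 50 nM CITCO (final) and compound over 15 concentrations, incubated 23 hr, then assessed by CellTiter-Fluor fluorescence.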

Assay [3] concerns the target Nuclear receptor subfamily 1 group I member 3 (Homo sapiens) (UniProt Q14994). The experiment in a line: qHTS assay to identify small molecule antagonists of the constitutive androstane receptor (CAR) signaling pathway (AID 1224838). Further: nearly all actives have a fitted effect of over 40% in size. Further: potency means the concentration at half of the fitted maximal effect. A digest of the protocol: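 Compounds were titrated across 15 concentrations onto HepG2 cells double-stably expressing hCAR and a CYP2B6-2.2kb reporter, together with 50 nM CITCO (final). After 24 h at 37 C, luciferase activity was measured by luminescence.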
For orientation: In qHTS, concentration-response curves come from the screen itself.

The target is the same in assay [4]. The experiment in a line: qHTS assay to identify small molecule agonists of the constitutive androstane receptor (CAR) signaling pathway (AID 1224839). Further: nearly all actives have a fitted effect of over 15% in size. Further: potency means the concentration at half of the fitted maximal effect. A digest of the protocol:
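Double-stable HepG2 cells (hCAR, CYP2B6-2.2kb) seeded 4 h before compound addition. Exposure 24 h with 0.75 uM PK11195 final. Luciferase detected by ONE-Glo.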

Assay [5] is described as follows: qHTS assay to identify small molecule antagonists of the estrogen related receptor signaling pathway with the pleiotropic PPARgamma coactivator (PGC) from Tox21 10K library - cell viability counter screen (AID 1224840; active means well fitted cell-killing curve with a large enough effect in the repeat runs, not every such curve was filed as active; further: nearly all actives have a fitted effect of over 40% in size; further: potency means the concentration at half of the fitted maximal effect). In a few lines: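 Step one, plate 2,000 PGC/ERR cells per well; step two, incubate 6 h at 37 C/5% CO2; step three, pin-transfer compounds; step four, incubate 17.5 h; step five, add CellTiter-Fluor and read fluorescence after 30 min.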

Assay [6] in a line: qHTS assay to identify small molecule antagonists of the estrogen related receptor signaling pathway with the pleiotropic PPARgamma coactivator (PGC) from Tox21 10K library (AID 1224841; call rule not given here; further: actives are mostly falling curves and most rising ones were filed inactive; nearly all actives have a fitted effect of over 50% in size; further: potency means the concentration at half of the fitted maximal effect). In a few lines:
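Antagonism in this quantitative HTS is taken from loss of luciferase signal in PGC/ERR cells. Cells (2,000/well) are treated with compounds in DMSO after a 6 h settling period and read by One-Glo luminescence after 18 h.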

Assay [7] can be described thus: qHTS assay to identify small molecule agonists of the estrogen related receptor signaling pathway with the pleiotropic PPARgamma coactivator (PGC) from Tox21 10K library (AID 1224842). Further: nearly all actives have a fitted effect of over 15% in size. In a few lines:
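Luminescence from One-Glo (30 min, room temperature) measured after PGC/ERR cells had 18 h at 37 C with pinned compound (23 nL in DMSO). Cells had been seeded at 2,000 per well and pre-incubated 6 h.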

Assay [8] concerns the target Thyrotropin receptor (Homo sapiens) (UniProt P16473). The experiment in a line: qHTS assay to identify small molecule agonists of the thyroid stimulating hormone receptor (TSHR) signaling pathway (AID 1224843; calls by dose curve; further: nearly all actives have a fitted effect of over 45% in size). A digest of the protocol:
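HEK293 cells stably bearing the thyrotropin receptor were plated at 800 cells/well and challenged with compound (30 min, RT). Accumulated cAMP was quantified via cAMP-d2 competing for cryptate-tagged antibody.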

Assay [9] in a line: qHTS assay to identify small molecule agonists of H2AX (AID 1224845; active means well fitted activation curve with a large enough effect in the signal ratio in the repeat runs, not every such curve was filed as active; the % refers to the signal ratio; further: potency means the concentration at half of the fitted maximal effect). A digest of the protocol:
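Phospho-H2AX Ser139 measured by HTRF (ex 320 nm; em 665 and 620 nm) after 24 hr antibody incubation. Compounds, 15 concentrations, 0.76% DMSO, were applied to CHO-K1 cells for 3hr at 37C before lysis.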

A short description of assay [10]: qHTS assay to identify small molecule agonists of H2AX - cell viability counter screen (AID 1224847; calls by dose curve; further: nearly all actives have a fitted effect of over 30% in size; further: potency means the concentration at half of the fitted maximal effect). A digest of the protocol: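 Quantitative HTS viability measurement: CHO-K1 wild-type cells in serum (10% FBS) medium, short 3 hr drug exposure at 37C with 0.76% DMSO, CellTiter-Glo luminescent detection.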
A short description of assay [11]: qHTS assay to identify small molecule antagonists of the estrogen related receptor (ERR) signaling pathway from Tox21 library (AID 1224848). Further: nearly all actives have a fitted effect of over 50% in size. Further: potency means the concentration at half of the fitted maximal effect. A digest of the protocol: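 Reading was by luminescence 30 min after ONE-Glo addition. Before that, ERR cells at 2,000 per well had rested 6 h at 37 C/5% CO2 and then received pin-tooled compounds in DMSO for 18 h at 37 C.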

The nature of assay [12]: qHTS assay to identify small molecule agonists of the estrogen related receptor (ERR) signaling pathway from Tox21 library (AID 1224849; calls by dose curve; further: nearly all actives have a fitted effect of over 15% in size). As to conditions: ERR reporter cell line, ONE-Glo luciferase, 18 h; at 92.4 µM (top of the series) unless noted. A digest of the protocol: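 Agonist signal is luciferase luminescence from an ERR reporter cell line treated 18 h at 37 C with DMSO-dissolved compounds, read 30 min after ONE-Glo addition at room temperature.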

The nature of assay [13]: qHTS RealTime-Glo MT Cell Viability Assay in HepG2 cells - 24 hour (AID 1224867). Further: nearly all actives have a fitted effect of over 50% in size. Further: potency means the concentration at half of the fitted maximal effect. A digest of the protocol:
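Luminescence read-out: viable HepG2 cells reduce a prosubstrate to a NanoLuc substrate, giving a signal proportional to live cell number. Reads taken at 0, 8, 16, 24, 32 and 40 h of compound exposure at 37 C.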

Assay [14] can be described thus: qHTS RealTime-Glo MT Cell Viability Assay in HEK293 cells - 32 hour (AID 1224868). Further: nearly all actives have a fitted effect of over 50% in size. Further: potency means the concentration at half of the fitted maximal effect. A digest of the protocol: (§1)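 Nonlytic real-time viability readout: viable cells convert prosubstrate to NanoLuc substrate, giving luminescence proportional to live cell number. HEK293, 600 cells/well, compound added after 5 h, continuous culture at 37 C.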
Assay [15] can be described thus: A CellTox Green Cytotoxicity Assay to monitor cytotoxicity in HEK293 cells - 0 hour (AID 1224869). Further: nearly all actives have a fitted effect of over 50% in size. A digest of the protocol: (§2)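 Cytotoxicity was tracked continuously in HEK293 cells by a DNA-binding dye excluded from viable cells. Compounds were transferred in DMSO 5 h after seeding; fluorescence was recorded at intervals up to 40 h.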
Assay [16] in a line: qHTS RealTime-Glo MT Cell Viability Assay in HepG2 cells - 40 hour (AID 1224870). Further: nearly all actives have a fitted effect of over 50% in size. Further: potency means the concentration at half of the fitted maximal effect. A digest of the protocol: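 Real-time viability: cells seeded at 600 per well together with NanoLuc and cell-permeant prosubstrate, compounds added after 5 h incubation. Luminescence tracked at 0, 8, 16, 24, 32 and 40 h of exposure.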
Assay [17] can be described thus: A CellTox Green Cytotoxicity Assay to monitor cytotoxicity in HEK293 cells - 40 hour (AID 1224871). Further: nearly all actives have a fitted effect of over 45% in size. Further: potency means the concentration at half of the fitted maximal effect. In a few lines: as §2
Assay [18] is described as follows: qHTS RealTime-Glo MT Cell Viability Assay in HEK293 cells - 16 hour (AID 1224872). Further: nearly all actives have a fitted effect of over 50% in size. Further: potency means the concentration at half of the fitted maximal effect. In a few lines: as §1
Assay [19] can be described thus: qHTS assay to identify small molecule agonists of the hypoxia (HIF-1) signaling pathway - cell viability counter screen (AID 1224844; calls by dose curve; further: nearly all actives have a fitted effect of over 50% in size; further: potency means the concentration at half of the fitted maximal effect). A digest of the protocol:
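Tox21 10K compounds were added to HRE-bla ME-180 cells (0.5% dialyzed FBS) and incubated 17 hrs at 37C; ATP-based CellTiter-Glo luminescence then reported cell viability in the same wells.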
On the % scale 0 is the no-effect control and ±100 the full control effect.

Chain of Thyrotropin receptor (Homo sapiens) (P16473 whole entry, looked up): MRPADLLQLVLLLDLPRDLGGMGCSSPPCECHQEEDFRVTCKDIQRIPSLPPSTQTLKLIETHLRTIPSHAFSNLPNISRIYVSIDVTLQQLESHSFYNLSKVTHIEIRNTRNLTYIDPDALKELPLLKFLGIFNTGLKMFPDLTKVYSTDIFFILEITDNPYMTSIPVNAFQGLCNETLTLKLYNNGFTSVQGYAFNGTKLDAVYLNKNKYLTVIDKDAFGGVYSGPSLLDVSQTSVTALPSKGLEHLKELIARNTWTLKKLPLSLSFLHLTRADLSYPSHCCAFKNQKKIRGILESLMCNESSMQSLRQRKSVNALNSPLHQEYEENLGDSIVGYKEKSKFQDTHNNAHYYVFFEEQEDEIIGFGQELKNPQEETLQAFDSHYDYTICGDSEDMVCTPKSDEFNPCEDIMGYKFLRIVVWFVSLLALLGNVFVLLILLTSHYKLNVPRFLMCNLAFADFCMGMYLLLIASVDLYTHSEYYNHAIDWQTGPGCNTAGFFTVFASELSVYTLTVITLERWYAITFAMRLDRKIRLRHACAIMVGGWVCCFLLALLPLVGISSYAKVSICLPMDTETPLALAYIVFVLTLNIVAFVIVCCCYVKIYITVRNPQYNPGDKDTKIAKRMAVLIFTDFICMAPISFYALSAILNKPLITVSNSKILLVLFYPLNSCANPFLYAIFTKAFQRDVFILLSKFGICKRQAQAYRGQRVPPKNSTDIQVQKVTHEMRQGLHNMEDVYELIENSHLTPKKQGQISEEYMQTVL
Chain of Nuclear receptor subfamily 1 group I member 3 (Homo sapiens) (Q14994 whole entry, looked up): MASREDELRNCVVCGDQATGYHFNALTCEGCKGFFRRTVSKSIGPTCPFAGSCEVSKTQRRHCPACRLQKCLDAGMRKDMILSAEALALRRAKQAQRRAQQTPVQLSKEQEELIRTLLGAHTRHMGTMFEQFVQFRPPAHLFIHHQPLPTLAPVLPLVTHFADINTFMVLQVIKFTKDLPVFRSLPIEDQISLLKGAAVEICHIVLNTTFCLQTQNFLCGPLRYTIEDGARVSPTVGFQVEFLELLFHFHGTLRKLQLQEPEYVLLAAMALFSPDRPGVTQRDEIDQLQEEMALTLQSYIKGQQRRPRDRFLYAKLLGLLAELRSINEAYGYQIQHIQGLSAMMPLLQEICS

Regarding `CCc1cc(Cc2cc(CC)cc(C(C)(C)C)c2O)c(O)c(C(C)(C)C)c1`, the Potency in assay [1] is 61.1 µM (active); in assay [2] it was 61.1 µM (active); in [3], 21.7 µM (active); in assay [5], 43.3 µM (active); in assay [6] it was 27.3 µM (active); in assay [9] it was 50.5 µM (active). For the same molecule, the Potency is 31.8 µM (active) in assay [10]; 30.6 µM (active) in [11]; 49 µM (active) in assay [13]; 19.5 µM (active) in [14]; 54.9 µM (active) in assay [16]; 54.9 µM (active) in assay [17]. Also, in [18], the Potency was 13.8 µM (active). The Potency result in [4], in assay [7], in assay [8] and in [15] was “inactive” each time. Also, the activity change, positive = activation in assay [12] was -75.4%.

Consider `C[C@H](CCC(=O)O)[C@H]1CC[C@H]2[C@@H]3CC[C@@H]4C[C@H](O)CC[C@]4(C)[C@H]3CC[C@]12C`, for which the Potency result in assay [1], in assay [2], in [3], in assay [4], in assay [5] and in [7] was “inactive” in each case. Also, the Potency result in assay [11], in [13], in assay [14], in assay [15], in assay [16] and in [17] was “inactive” in each case. In [18], the Potency entry is “inactive”. The Potency is 68.3 µM (active) in assay [6]; 43.5 µM (active) and 34.7 µM (active) in assay [19]; 89.4 µM (active) and 56.6 µM (active) in assay [9]; 100 µM (active) and 80 µM (active) in assay [10]. In addition, the activity change, positive = activation in [12] is -9.3% and -27.2%.

As for `CC(C)=CCOc1ccc(/C=C/C(=O)c2ccc(OCC=C(C)C)cc2OCC(=O)O)cc1`, the Potency entry in [1], in [2], in assay [3], in assay [4], in assay [5] and in assay [7] was “inactive” throughout. The Potency entry in [8], in assay [19], in assay [9], in [10], in assay [13] and in assay [14] was “inactive” throughout. Moreover, the Potency result in assay [15], in assay [16], in assay [17] and in assay [18] was “inactive” each time. Moreover, in [6], the Potency was 21.1 µM (active). Besides, the activity change, positive = activation in [12] is -23.7% [at 42.5 µM].

`O=c1cccccc1O`: the Potency entry in assay [1], in assay [2], in assay [3], in [4], in assay [5] and in [8] was “inactive” each time. For the same molecule, the Potency result in [10], in assay [13], in [15], in assay [16], in assay [17] and in [18] was “inactive” in each case. Further, in assay [9], the Potency was 40.9 µM (active).

For the molecule `C/C(=C(/OCCOc1ccc(Cl)cc1)c1ccc(Cl)cc1Cl)n1ccnc1`, the Potency result in assay [1], in assay [2], in assay [3], in [4], in assay [5] and in [8] was “inactive” throughout. Besides, the Potency result in [9], in [10], in assay [13], in [15] and in [17] was “inactive” in each case.

As to `CCOC(=O)/C=C(C)/C=C/C=C(C)/C=C/c1c(C)cc(OC)c(C)c1C`, the Potency result in [1], in assay [2], in [3], in assay [4], in assay [5] and in assay [8] was “inactive” in each case. In addition, the Potency result in assay [9], in assay [13], in assay [15], in assay [16], in [17] and in assay [18] was “inactive” each time.

In the case of `NNc1nc(-c2ccccc2)cs1`, the Potency result in assay [1], in [2], in assay [3], in [6], in assay [7] and in assay [8] was “inactive” in each case. The Potency entry in [13], in assay [15] and in assay [17] was “inactive” throughout. The Potency in assay [4] was 49.9 µM (active). Besides, the activity change, positive = activation in assay [12] is -30.7%.
